# The list is not random: actives were taken first. Their share in the collection is about 11%.
# Pf growth 48h = Primary qHTS for delayed death inhibitors of the malarial parasite plastid, 48 hour incubation; P. falciparum luciferase growth in erythrocytes, 48 h; Potency, µM (doses to about 28.7 µM), inactives show top-dose activity change, negative = inhibition, hits mostly inhibitors; 310,000 tested, 5.9% active; AID 504832, 2011; also: potency is read from the fitted curve at half-maximal effect; % is scaled to controls: 0 for no effect and ±100 for the full control effect
#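 Luminescence readout; reporter = integrated firefly luciferase in P. falciparum. RBC culture at 2% hematocrit, 0.1% parasitemia final, 37 C/5% CO2; decreased signal taken as growth inhibition.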
# VACV mCherry inh = qHTS for Stage-Specific Inhibitors of Vaccinia Orthopoxvirus: mCherry Reporter Primary qHTS. Vaccinia virus mCherry reporter infection, fluorescence. Potency, µM (titrated, usually from 36.5 µM), for inactives: at the top dose activity change, negative = inhibition, actives largely listed as inhibitors. 310,000 tested, 0.63% active. AID 720579, 2013; calls by dose curve; tested in A549 cells; also: potency is read from the fitted curve at half-maximal effect; % is scaled to controls: 0 for no effect and ±100 for the full control effect; nearly all actives have a fitted effect of over 35% in size
# Pf growth 96h = Primary qHTS for delayed death inhibitors of the malarial parasite plastid, 96 hour incubation | AID 504834, 2011 | P. falciparum luciferase reporter growth, 96 h | 320,000 tested, 6.9% active | Potency, µM (top dose mostly 28.7 µM), for the others: top-dose activity change, negative = inhibition, actives largely listed as inhibitors; also: potency is read from the fitted curve at half-maximal effect; % is scaled to controls: 0 for no effect and ±100 for the full control effect
#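 Compounds incubated with erythrocytes infected by luciferase-expressing P. falciparum (2% hematocrit, 0.05% parasitemia final) for 96 hours, 37 C in 5% CO2. Growth inhibition scored as decreased luciferase luminescence.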
# Vaccinia Venus = qHTS for Stage-Specific Inhibitors of Vaccinia Orthopoxvirus: Venus Reporter Primary qHTS. AID 720580, 2013. Vaccinia virus Venus reporter expression, fluorescence. Potency, µM (series often up to 36.5 µM), for the others: top-dose activity change, negative = inhibition, actives largely listed as inhibitors. 330,000 tested, 0.46% active; calls by dose curve; tested in A549 cells; also: potency is read from the fitted curve at half-maximal effect; % is scaled to controls: 0 for no effect and ±100 for the full control effect; nearly all actives have a fitted effect of over 30% in size
# HCV inh = qHTS Assay for Inhibitors of Hepatitis C Virus (HCV); 340,000 tested, 3.4% active; Huh7.5.1 HCVcc-Cre infection, luciferase reporter, 44 h; Potency, µM (titrated, usually from 41.8 µM), without a hit: at the highest dose activity change, negative = inhibition, hits mostly inhibitors; also: potency is read from the fitted curve at half-maximal effect; % is scaled to controls: 0 for no effect and ±100 for the full control effect
#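 Cells seeded at 1,000/well and cultured 4 h, then compounds added followed by HCVcc-Cre virus (~0.5 moi). After 44 h further culture, luciferase substrate was added, plates held 15 min at room temperature, and luminescence read for 15 sec.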
# NS1 function inh = qHTS Assay for Inhibitors of Influenza NS1 Protein Function; Potency, µM (titrated, usually from 46.1 µM), inactives show at the highest dose activity, positive = more growth; 270,000 tested, 0.4% active; AID 2326, 2010; calls by dose curve; also: potency is read from the fitted curve at half-maximal effect; actives are rising curves; nearly all actives have a fitted effect of over 50% in size
#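 OD600 was taken as the measure of yeast growth restored by compound in an NS1-expressing S. cerevisiae strain. Cells had been washed out of glucose medium and diluted 1:100 into galactose -URA medium, pH 6.0.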
# Flu NS1 inh = Assay for Inhibitors of Influenza NS1 Protein Function: Hit Validation. AID 492980, 2010. shares compounds with NS1 function inh. influenza NS1 function cell assay, 15-point titration. activity change, negative = inhibition, % at 32.9 µM. 1,400 tested, under 10 active; calls by dose curve; also: 0% is about no effect
# PR8 titer = Assay for Inhibitors of Influenza NS1 Protein Function: Influenza virus replication assay in MDCK cells infected with virus A/PR/8/34. shares compounds with NS1 function inh. MDCK infected influenza A/PR/8/34, virus titer TCID50; stronger effect = lower value. virus titer (log TCID50), log10 TCID50 at 5 µM. 95 tested, 30% active. AID 504647, 2011; call rule not given here
# * = called active by the depositor; i = inactive; ? = inconclusive; nt = no result given; [ ] = dose if it differs, or a comment. Unless noted, calls follow the shape of the dose curve; as a rule, active = well fitted inhibition curve with a large enough effect; inconclusive = small, poorly fitted or top-dose-only effect, or another doubt; inactive = no such curve, though single readings can be large or run the other way.
SMILES,Pf growth 48h,VACV mCherry inh,Pf growth 96h,Vaccinia Venus,HCV inh,NS1 function inh,Flu NS1 inh,others
O=C(C1CC1)N1CCc2cc(Br)cc(S(=O)(=O)NCCCN3CCCC3)c21,-1.5%,nt,9.28µM*,nt,?,1.4%,nt,
Cc1cc(Cl)ccc1C(=O)C1CCCN(C(=O)c2cscn2)C1 (stereo unspecified),40.5%,i,?,-3.0%,-17.9%,-3.7%,nt,
CN(CC(=O)NC1CCCCC1)S(=O)(=O)c1ccc(Cl)cc1,18.9%,-13.6%,nt,-7.6%,23.6%,?,-1.8,
CCC1=C2CC[C@H]3C(=O)N(C)C(=O)[C@H]3[C@H]2[C@@]2(Cc3ccccc3)C(=NCC(=O)OC)OC(=O)N2C1=O,32.3%,i,?,-9.0%,59.7%,-1.0%,nt,
Cn1c(NC(=O)CC(C)(C)C)cc(=O)n(C)c1=O,24.1%,i,?,0.0%,8.6%,-8.2%,nt,
Cc1ccc2nc(-c3ccc(SCC(=O)Nc4nnc(C)s4)nc3)[nH]c2c1,-40.6%,?,26.7%,11.2µM*,1.0%,25.4%,nt,
C=CCN=C1SC(C)C(=O)N1S(=O)(=O)c1ccccc1 (stereo unspecified),6.1%,-1.5%,7.38µM*,-1.7%,?,?,nt,
CCOC(=O)c1[nH]c2ccccc2c1NC(=O)CC(C)C,16.7%,?,17.1%,-22.9%,12.0%,-0.9%,nt,
O=C(O)c1ccccc1-c1ccccc1C(=O)Nc1ccccc1-c1ccccc1,26.2%,nt,-9.3%,nt,14.9%,10µM*,36.0,
O=C(N/N=C/c1ccc(Cl)c([N+](=O)[O-])c1)c1cc(-c2ccc3c4c(cccc24)CC3)n[nH]1,?,-21.8%,?,2.0%,-8.1%,5.01µM*,-1.3,
Cc1onc(-c2ccccc2)c1C(=O)N1CCN(S(=O)(=O)c2ccc(Cl)cc2)CC1,16.8%,-19.8%,15.0%,1.1%,11.3%,-4.7%,nt,
CNc1ccccc1C(=O)OCC(=O)c1ccc(F)cc1,159.2%,i,76.6%,-12.6%,26.1%,nt,nt,
COc1cccc(CCNC(=O)c2cc(COc3cccc(OC)c3)on2)c1,nt,-15.8%,nt,-25.2%,nt,nt,nt,
N#CC1=C(S)N=C(N)C(c2nc(-c3ccccc3)cs2)C12CCCCC2 (stereo unspecified),nt,-12.0%,10.9%,-11.4%,-13.8%,11.2µM*,18.3,
CCN(CCO)c1nc(SC)nc2c1sc1nc(-c3ccco3)c3c(c12)CCC3,?,-7.8%,?,-11.3%,13.9%,?,-1.5,
CCc1nc2c(OCc3ccc(S(C)(=O)=O)cc3)cccn2c1N(C)C(=O)c1ccccc1F,nt,13.3%,nt,-18.4%,nt,nt,nt,
CC(C)(C)NC(=O)C(c1ccsc1)N(CCc1ccccc1)C(=O)Cn1nnc2ccccc21 (stereo unspecified),?,i,?,-7.6%,24.4%,?,4.8,
O=C(CSc1nnc(Cc2cccs2)n1-c1ccccc1)NCc1ccc2c(c1)OCO2,-21.2%,nt,nt,nt,5.2%,-23.3%,nt,
COc1cc(OC)cc(C(=O)Nn2cc(C(=O)Nc3ccccc3F)c3ccccc3c2=O)c1,3.0%,-13.0%,?,-15.1%,-12.3%,?,nt,
Cn1c(CCN2CCCCC2)nc2cc(NS(=O)(=O)c3ccc(Cl)cc3)ccc21,2.08µM*,nt,3.3%[5.75 µM],nt,?,0.891µM*,-23.0,
Oc1cc(NCCN2CCOCC2)cc2cccnc12,4.65µM*,nt,?,nt,nt,nt,nt,
O=C(NCC1CCCO1)C(c1cccs1)N(Cc1cccs1)C(=O)c1ccc(-c2ccccc2)[nH]1 (stereo unspecified),?,?,82.1%,?,?,12.6µM*,-29.7,
Cc1ccc(CC(=O)N/N=C/c2ccc(OC(=O)c3ccc([N+](=O)[O-])cc3)cc2)cc1,-4.1%,i,?,-11.7%,-16.9%,12.2%,nt,
CC(C)(C)OC(=O)CNC(=O)c1[nH]cnc1C(=O)NC(c1ccccc1)c1ccccc1,?,?,?,?,-17.5%,14.1µM*,-24.8,
CC1=C(C(=O)Nc2ccc(C)cc2C)C(c2ccccc2)n2nc(SCC(=O)c3ccc(C)cc3)nc2N1 (stereo unspecified),nt,-15.2%,nt,-5.2%,nt,nt,nt,
SMILES,Pf growth 48h,VACV mCherry inh,Pf growth 96h,Vaccinia Venus,HCV inh,NS1 function inh,Flu NS1 inh,others
CCOC(=O)/C(O)=C/c1ncc(C(F)(F)F)cc1Cl,37.4%,nt,30.1%,-2.1%,6.5%,-9.1%,nt,
CC1CCc2cc(F)ccc2N1C(=O)CSc1nnc2c(n1)[nH]c1ccc(F)cc12 (stereo unspecified),1.04µM*,-28.6%,?,-14.8%,?,?,3.5,
O=C(N/N=C/CCc1ccccc1)c1ccc(CN2c3cccc4cccc(c34)S2(=O)=O)cc1,2.4%,-19.8%,-32.3%,-15.7%,-17.2%,8.91µM*,25.0,
CC(C)(C)c1ccc(/C=N/Nc2nncn2N)cc1,29.9%,?,90.7%,?,10.2%,-91.2%,nt,
O=S(=O)(Nc1ccc(N2CCCCC2)cc1)c1ccccc1,25.6%,-13.8%,-4.1%,-16.2%,-6.7%,?,?,
Cc1ccc(CNc2ncnc3c2nc2n3CCCC2)cc1,nt,-5.1%,nt,-14.5%,nt,nt,nt,
COCCN1CCn2c(nc3cc(NC(=O)Cn4nc(C)c5ccccc5c4=O)ccc32)C1,-10.3%,i[7.34 µM],-4.1%,-3.9%[7.34 µM],19.9%,?,6.9,
O=C(Nc1ccc(N2CCN(C(=O)c3ccccc3)CC2)c(Cl)c1)c1ccco1,8.28µM*,-24.6%,-21.7%,?,10µM*,-37.2%,nt,
O=C1CS(=O)(=O)N(Cc2ccccc2F)c2ccc(Br)cc21,nt,-2.1%,nt,-12.4%,-1.3%,nt,nt,
CC(C)(C)NC(=O)c1ccccc1-c1nc2ccccc2s1,?,nt,?,nt,-5.6%,?,15.8,PR8 titer=8.5
COC(=O)c1ccc(N2NC(=O)/C(=C/c3cc(OC)c(O)c(OC)c3)C2=O)cc1,-13.6%,-2.1%,37.0%,-4.2%,25.6%,3.55µM*,0.3,
CCN(CC)c1ccc(/C=N/NC(=O)c2ccc3nc[nH]c3c2)c(O)c1,?,11.2µM*,?,?,5.01µM*,-3.5%,nt,
COc1cccc(C=NNC(=O)c2ccncc2)c1O,nt,1.58µM*,nt,?,?,nt,nt,
CN(/N=C\c1ccc(O)c(O)c1)c1nc(-c2ccccc2)cc(-c2ccccc2)n1,10.4µM*,?,?,?,11.2µM*,8.91µM*,?,

# Screening results deposited in PubChem BioAssay by National Center for Advancing Translational Sciences (NCATS).
